The whole screen tested about 360,000 compounds, of which about 2,000 (0.56%) were called active. Inconclusive results (about 2%) are left out. This is one part of a sample in which actives are shown more often than they occur. Unmarked numbers belong to inactive results. Cut-off read from the data, not from the text of the source: active = activity change below about -65%; inconclusive = mostly about -30% to -63%; inactive = weaker than that.
molecular target: Homeobox protein SIX1 (Homo sapiens) + Protein phosphatase EYA2 (Homo sapiens) (UniProt Q15475+O00167); experiment: qHTS Assay for Inhibitors of the Six1/Eya2 Interaction; details: AlphaScreen GST-Six1/His-Eya2 binding, biochemical; hits give low values
From the text: Its expression is low or undetectable in normal adult breast tissue but the gene is over-expressed in 50% of primary breast tumors and 90% of metastatic lesions. […] Similar to Six1, Eya2 is also not expressed in most normal adult tissues, but is reexpressed in cancers. The Six1-Eya interaction is essential for proliferation during embryonic development, and both Six1 and Eya2 have been independently implicated in the same types of cancer. Because Six1 and Eya2 are embryonic genes with little expression in adult tissues, inhibitors of their expression/activity are likely to have limited side effects. Our goal is to identify inhibitors of the Six1/Eya interaction for potential cancer therapy. To this end, we have developed a homogenous AlphaScreen assay targeting the Six1/Eya interaction. We performed a large scale HTS of the Molecular Libraries Small Molecule Repository (MLSMR) to identify inhibitors of the Six1/Eya interaction as potential anti-cancer therapeutics. Compounds identified can also be used as chemical probes to better understand the biological functions of Six1 and Eya. NIH Chemical Genomics Center [NCGC] NIH Molecular Libraries Probe Centers Network [MLPCN] MLPCN Grant: DA033147 Assay Submitter (PI): Rui Zhao, University of Colorado Denver
The first step of the 5 uL AlphaScreen assay is to dispense assay buffer (50 mM Tris, pH 8.0, 300 mM NaCl, 0.05% BSA, 0.02% Tween 20, 1 mM TCEP) into a Greiner 1536 white solid bottom microtiter plate (789175-F). Five microliters is added to Column 1, 4 uL is added to Column 2 and 3 uL is added to Columns 3 through 48. A 5X protein solution (250 nM GST-Six1 protein + 500 nM His-tagged Eya2 protein) is mixed and 1 uL is dispensed to Columns 3-48. Using a 1536 pintool, 23 nL of compound is transferred to the assay plate. A solution of 5X AlphaScreen beads is mixed (50 ug/mL Glutathione linked donor beads + Nickel chelated acceptor beads) and 1 uL is dispensed to Columns 2-48. The assay plate is incubated for one hour, with a lid, at 37 deg C in the dark. The plate is read using a Perkin Elmer Envision using an AlphaScreen protocol.
% is set by controls: 0 for no effect and ±100 for the full control effect.

Chain of Homeobox protein SIX1 (Homo sapiens) + Protein phosphatase EYA2 (Homo sapiens) (O00167 whole entry, looked up): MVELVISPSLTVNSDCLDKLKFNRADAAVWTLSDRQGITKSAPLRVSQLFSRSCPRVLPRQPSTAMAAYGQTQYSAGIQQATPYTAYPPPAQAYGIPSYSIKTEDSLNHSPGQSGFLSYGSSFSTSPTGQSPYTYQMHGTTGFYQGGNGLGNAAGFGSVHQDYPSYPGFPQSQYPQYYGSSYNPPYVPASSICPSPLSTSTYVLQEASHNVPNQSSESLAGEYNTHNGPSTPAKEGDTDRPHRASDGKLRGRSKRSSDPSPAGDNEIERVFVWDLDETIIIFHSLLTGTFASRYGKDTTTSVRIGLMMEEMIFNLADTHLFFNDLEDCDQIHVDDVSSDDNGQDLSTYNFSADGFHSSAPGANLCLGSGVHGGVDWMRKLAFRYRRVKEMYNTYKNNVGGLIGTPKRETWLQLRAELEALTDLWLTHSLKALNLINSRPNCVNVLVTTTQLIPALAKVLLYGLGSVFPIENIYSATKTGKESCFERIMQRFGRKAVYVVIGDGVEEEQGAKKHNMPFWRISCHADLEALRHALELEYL
Chain of Homeobox protein SIX1 (Homo sapiens) + Protein phosphatase EYA2 (Homo sapiens) (Q15475 whole entry, looked up): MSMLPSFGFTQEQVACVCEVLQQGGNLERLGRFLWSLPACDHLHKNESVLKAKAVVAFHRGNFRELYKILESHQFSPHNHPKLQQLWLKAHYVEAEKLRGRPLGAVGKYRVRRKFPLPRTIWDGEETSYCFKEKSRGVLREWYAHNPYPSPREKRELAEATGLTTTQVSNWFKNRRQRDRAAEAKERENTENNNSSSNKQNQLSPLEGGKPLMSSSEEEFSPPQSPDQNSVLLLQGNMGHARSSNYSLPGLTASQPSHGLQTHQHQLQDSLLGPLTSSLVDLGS

SMILES | activity change
O=C1NC[C@@H](CCCCN2CCN(CCc3ccc(O)cc3)C(=O)C2=O)N(CC2CCCCC2)C1=O | 3.55%
CCc1c(-c2ccc(F)cc2)ncn1Cc1cccc(-c2ccccc2)c1 | -29.6%
Cc1c(NC(=O)CSc2nnnn2-c2ccc(C(=O)O)cc2)c(=O)n(-c2ccccc2)n1C | 5.09%
Cc1ccc(S(=O)(=O)N2[C@@H](Cc3ccccc3)CO[C@H]2CC(=O)OCc2ccccc2)cc1 | -3.63%
COc1cccc(-n2c(SCC(=O)NC3CCCCC3)nc3n[nH]c(C)c3c2=N)c1 | -66.7% (active)
Nc1ccc2nc3c(=O)[nH]c(=S)[nH]c3nc2c1 | -79.3% (active)
O=C(CSc1nc2ccccc2o1)N/N=C/c1ccccc1C(=O)O | -67.9% (active)
Cc1c(Cl)c([N+](=O)[O-])nn1Cc1ccc(C(=O)N/N=C\c2cc(Cl)ccc2O)o1 | -71.9% (active)
Cc1nn(Cc2ccccc2Cl)c(C)c1NC(=O)Cn1nc([N+](=O)[O-])c(Cl)c1C | -0.78%
Cc1cc([N+](=O)[O-])c(=O)[nH]c1C | 4.44%
Cc1cc(OCc2cc(C(=O)NCc3cc(C(C)C)no3)no2)cc(C)c1Cl | 14%
CCOc1cc(N2CCOCC2)c(OCC)cc1NC(=O)c1ccc(C)s1 | -7.09%
O=C(CSc1cccc2cccnc12)N/N=C/c1cccnc1 | -80.7% (active)
COc1ccc2c(c1)CCCO[C@]21O[C@H](CCO)C[C@H](O)[C@H]1O | 6.3%
O=C(C[C@H]1CC[C@H]2[C@@H](COC[C@H](O)CN2C(=O)c2ccccn2)O1)N1CCN(c2ccccc2)CC1 | -7.33%
Cc1ccc(CNC(=O)CCCNC(=O)c2ccc(Cl)cc2)n1C | -7.14%
Nc1nonc1-n1nnc(C(=O)N/N=C/c2ccccc2O)c1CN1CCCC1 | -91.1% (active)
O=C1CCN(CCCc2ccccc2)CCN1CCO | -23.5%
COc1cccc(CNC(=O)C2CCN(S(=O)(=O)c3cccc4cccnc34)CC2)c1 | -4.19%
CCCC[C@@H]1CN=C(N)N1CCc1cc(C(F)(F)F)cc(C(F)(F)F)c1 | 16.6%
CCN(CC(=O)NC1CCS(=O)(=O)C1)S(=O)(=O)c1ccccc1 (configuration not stated) | 9.89%
Cc1ccc(S(=O)(=O)N[C@H]2CCC[C@@H]2O)cc1 | 7.33%

SMILES | activity change
Cc1nc2ccccc2n1CC(=O)N/N=C/c1cccs1 | -11.4%
COc1ccc(-n2c(C)cc(C(=O)CN3C(=O)NC4(CCc5ccccc54)C3=O)c2C)cc1 (configuration not stated) | -14.9%
CN1C(c2ccc(F)cc2)=CS/C1=C(/C#N)c1nnc2n1-c1ccccc1SC2 | -14.2%
CCOC(=O)[C@]12CCCC=C1N(Cc1cccc3ccccc13)C(=O)[C@H](CC(=O)NCC13CC4CC(CC(C4)C1)C3)C2 | -14%
COCCNC(=O)CCCn1c(=O)c2ccccc2n(Cc2cccc([N+](=O)[O-])c2)c1=O | 4.87%
COc1ccc(/C=N/Nc2nc(-c3ccc(C)cc3)c(C#N)c(=O)[nH]2)cc1 | 1.97%
COc1ccc(C(C)(C)C)cc1NC(=O)CN(C)C1=NS(=O)(=O)c2ccccc21 | 4.86%
CC(C)(C)OC(=O)NCCCCCNC(=O)c1[nH]cnc1C(=O)Nc1nccs1 | -76.4% (active)
Cc1ccc(-c2cnc(C(O)c3cccc(C)c3C)[nH]2)cc1 (configuration not stated) | -9.73%
c1ccc(-c2nccc(-c3ccc(-n4cnc5ccccc54)cc3)n2)nc1 | -10.5%
Cc1cc(NC(=O)c2cccc(N3C(=O)CCC3=O)c2)no1 | -70.6% (active)
CCN(CC)c1ccc(NC(=O)c2ccc(Cl)nc2)cc1 | -10.4%
COC(=O)[C@]12CCCCC=C1N(Cc1ccco1)C(=O)[C@H](CC(=O)NCCCCc1ccccc1)C2 | -13.7%
CCC(NC(=O)c1ccccc1NC(=O)c1ccccc1)C(=O)NNC(=O)CSc1nc2ccccc2o1 (configuration not stated) | -24.4%
CCOC(=O)[C@]12CCCC=C1N(CCC1=CCCCC1)C(=O)[C@H](CC(=O)NCCCOC)C2 | -3.1%
COc1ccc(NC(=O)C(c2ccncc2)n2c(=O)c(-c3cc4ccccc4[nH]3)nc3ccccc32)cc1 (configuration not stated) | 18.4%
Cc1cc(NC(=O)CSc2nnc(-c3ccc(Cl)s3)o2)no1 | -86.8% (active)
Cc1[nH]c2ccccc2c1C(=O)c1cc([C@H](NC(=O)OC(C)(C)C)C(C)C)sc1N | -28%
O=C1Nc2ccccc2-n2nnnc2C1N1CCN(c2cccc(C(F)(F)F)n2)CC1 (configuration not stated) | 0.68%
CCOC(=O)[C@]12CCCC=C1N(CCC1=CCCCC1)C(=O)[C@H](CC(=O)N1CCOCC1)C2 | 8.54%
CCOc1ccc(N2C(=O)CSC2=NC#N)cc1 | 2.91%
O=C(COC(=O)COc1cc(Cl)c(Cl)cc1Cl)NC1CC1 | 3.24%

SMILES | activity change
CCCCCCCCN1C(=O)[C@H](CC(=O)NCC23CC4CC(CC(C4)C2)C3)C[C@@]2(C(=O)OC)CCCCC=C12 | -0.139%
NC(=O)C1CCN(C(=O)COc2cccc3cccnc23)CC1 | 8.87%
COC(=O)[C@]12CCCCC=C1N(Cc1ccco1)C(=O)[C@H](CC(=O)NCC1CCCCC1)C2 | 4.18%
CN(Cc1cn(Cc2ccc(C(F)(F)F)cc2)nn1)C1CN(Cc2cn(Cc3ccc(C(F)(F)F)cc3)nn2)S(=O)(=O)C1 (configuration not stated) | 3.81%
Cc1cc(OCCOc2cccc3cccnc23)c(C)cc1Cl | -4.24%
Cn1c(CC(=O)Nc2ccccc2)nnc1SCC(=O)c1ccccc1 | 3.83%
CCCCC(=O)NC(c1ccc(OC)c(OC)c1)c1ccc2cccnc2c1O (configuration not stated) | -90.3% (active)
Cc1ccc(C(=O)N2CCN(C3CCCCC3)CC2)s1 | -13.4%
Cc1cc(=O)[nH]c(N/N=C/c2c(C)nn(-c3ccccc3Cl)c2Cl)n1 | 1.43%
Cc1cccc(NS(=O)(=O)c2ccc(C)c(C(=O)NCc3cccnc3)c2)c1 | -0.175%
Cc1nc(N)sc1N=Nc1c(C)n(C)n(-c2ccccc2)c1=O | -66.7% (active)
COC(=O)C1=CN(c2c(C)cc(C)cc2C)C(N)=C(C#N)C1c1cccc(F)c1 (configuration not stated) | -17.6%
CCC(C(=O)NCc1ccccc1)n1c(Cc2cc(F)cc(F)c2)nc2ccccc21 (configuration not stated) | -0.68%
COC(=O)C[C@H]1C=C[C@@H](NS(=O)(=O)c2ccc(C)cc2)[C@@H](CO)O1 | -7.03%
COc1ccc(C(O)C(O)(C(=O)OC(C)C)c2ccc(C)cc2)cc1 (configuration not stated) | 10.6%
CCC(=O)Nc1ccc(C(=O)CSc2nnc(CNc3ccc(Cl)cc3)o2)cc1OC | -0.882%
COC(=O)[C@@]12C[C@@H](CC(=O)NCCCCc3ccccc3)C(=O)N(Cc3ccccc3)C1=CCC(C)(C)C2 | -3.62%
COC(=O)[C@@]12C[C@@H](CC(=O)N3CCC(c4ccccc4)CC3)C(=O)N(Cc3ccccc3)C1=CCC(C)(C)C2 | -15.9%
CCOC(=O)C1C(C)C(C(C)(C)C)N(S(=O)(=O)c2ccc(C)cc2)C1c1ccccc1 (configuration not stated) | 6.65%
O=S(=O)(NCCOc1cccc2cccnc12)c1ccc(F)cc1 | 6.83%
CC(NC(=O)c1ccco1)C(=O)Nc1nc(-c2ccccn2)cs1 (configuration not stated) | -83.1% (active)
CC(C)CCNC(=O)C(C)N(C(=O)Cn1nnc(-c2ccc(F)cc2)n1)C1CCCC1 (configuration not stated) | 4.65%

SMILES | activity change
CCC(C)CN1C(=O)CSCC1(C)C(=O)NCc1ccccc1 (configuration not stated) | 7.26%
Oc1cccc(/C=N/Nc2ccc(Cl)nn2)c1O | -85.5% (active)
O=c1/c(=C/c2ccc(CNS(=O)(=O)c3ccccc3)o2)sc2n1CCN=2 | -74.2% (active)
Cc1cccc(C)c1NC(=O)C(c1cccc2ccccc12)n1c(=O)c(-c2ccco2)nc2ccccc21 (configuration not stated) | -22.2%
O=C(NCc1ccccc1Cl)C1CCC(CNc2c(N3CCCCC3)c(=O)c2=O)CC1 (configuration not stated) | 5.37%
CC(=O)Nc1ccc(NC(=O)C(NS(=O)(=O)c2ccc3c(c2)OCCO3)C(C)C)cc1 (configuration not stated) | 0.533%
CC1Cc2[nH][nH]c(=O)c2C(C2CC2)O1 (configuration not stated) | -3.07%
Cn1c(N)c(C(=O)COC(=O)c2cnc(Cl)c(Cl)c2)c(=O)n(C)c1=O | -92.3% (active)
COC(=O)c1ccc2nc(-c3cccc(Br)c3)c(Cc3ccccc3C(F)(F)F)n2c1 | -10.3%
Cc1ccc2cc(C#N)c(NCCNC(=S)NCCCN3CCOCC3)nc2c1 | -1.85%
O=S(=O)(c1ccc(F)cc1)N1CC=C(c2ccccc2)CC1 | 11.2%
O=C1c2ccccc2C(=O)c2c1cccc2N1CCN(Cc2ccccc2)CC1 | -88.9% (active)
CCCCCc1c(Cc2ccccc2)ncn1CCc1ccccc1OC | 7.11%
CCCCCNC(=O)C1C(=O)Nc2ccccc2C(=O)N1C(C)(C)C (configuration not stated) | 1.59%
Cc1ccc(S(=O)(=O)N2CC3C(=O)C[C@@H](c4ccccc4Cl)N(S(=O)(=O)c4ccc(C)cc4)C3CC2c2ccccc2)cc1 (some centres not stated) | -4.43%
COC(=O)[C@@]12C[C@@H](CC(=O)NCCCCc3ccccc3)C(=O)N(CCc3ccc(OC)c(OC)c3)C1=CCC(C)(C)C2 | -8.99%
Cc1cc(OCc2ccc(C(=O)Nc3ccc(C(=O)O)cc3)o2)ccc1Cl | -9.21%
CCOc1cccc(/C=N/N2C(=O)CSC2=S)c1O | -92.8% (active)
CCOC(=O)[C@]12CCCC=C1N(CCC1=CCCCC1)C(=O)[C@H](CC(=O)NCCCCc1ccccc1)C2 | -0.886%
Cn1c(=O)c2c(nc(N/N=C/c3cccs3)n2Cc2ccc(Br)cc2)n(C)c1=O | 29.6%
Cc1c(Cl)c([N+](=O)[O-])nn1CCCC(=O)NC(C)c1ccccc1 (configuration not stated) | 7.3%
